Measurements taken from ChEMBL document CHEMBL1961873, “Compounds: GSK PKIS; Assays: Nanosyn kinase panel” (2012).
“And” between values parts separate entries of the source, which are not always exact repeats. Equal values may be shown once.

Experiments:
[1] = molecular target: Ribosomal protein S6 kinase alpha-6 (Homo sapiens) (UniProt Q9UK32); details: at 1 µM;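 also: each value is a mean inhibition of RSK4 from a GSK PKIS panel screen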
[2] = molecular target: T1, Serine/threonine-protein kinase Sgk1 (Homo sapiens) (UniProt O00141); details: at 0.1 µM
T1 sequence (whole entry): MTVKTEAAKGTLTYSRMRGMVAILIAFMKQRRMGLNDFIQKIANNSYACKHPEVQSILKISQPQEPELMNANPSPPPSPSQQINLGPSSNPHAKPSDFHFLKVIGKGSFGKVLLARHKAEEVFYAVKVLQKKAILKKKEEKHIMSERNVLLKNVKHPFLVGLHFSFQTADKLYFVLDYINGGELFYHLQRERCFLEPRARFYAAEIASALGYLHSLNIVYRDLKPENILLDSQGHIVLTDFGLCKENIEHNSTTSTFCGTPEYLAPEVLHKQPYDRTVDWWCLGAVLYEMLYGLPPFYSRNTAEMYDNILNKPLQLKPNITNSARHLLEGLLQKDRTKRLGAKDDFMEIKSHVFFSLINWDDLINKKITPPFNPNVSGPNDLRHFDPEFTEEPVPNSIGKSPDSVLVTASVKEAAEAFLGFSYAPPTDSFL

[3] = molecular target: T1, Serine/threonine-protein kinase Sgk1 (Homo sapiens); details: at 1 µM
[4] = molecular target: T2, Serine/threonine-protein kinase Sgk2 (Homo sapiens) (UniProt Q9HBY8); details: at 0.1 µM
T2 sequence (whole entry): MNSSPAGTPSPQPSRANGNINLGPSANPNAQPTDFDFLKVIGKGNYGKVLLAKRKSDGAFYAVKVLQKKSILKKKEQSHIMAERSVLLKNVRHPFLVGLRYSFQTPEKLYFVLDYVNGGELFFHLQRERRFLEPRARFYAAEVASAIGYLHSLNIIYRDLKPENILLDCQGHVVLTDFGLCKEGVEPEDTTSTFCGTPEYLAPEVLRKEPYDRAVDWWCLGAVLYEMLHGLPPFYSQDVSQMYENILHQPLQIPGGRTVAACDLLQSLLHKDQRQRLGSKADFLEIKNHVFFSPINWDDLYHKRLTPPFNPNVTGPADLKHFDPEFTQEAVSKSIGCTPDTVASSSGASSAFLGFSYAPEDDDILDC

[5] = molecular target: T2, Serine/threonine-protein kinase Sgk2 (Homo sapiens); details: at 1 µM
[6] = molecular target: T3, Serine/threonine-protein kinase Sgk3 (Homo sapiens) (UniProt Q96BR1); details: at 0.1 µM
T3 sequence (whole entry): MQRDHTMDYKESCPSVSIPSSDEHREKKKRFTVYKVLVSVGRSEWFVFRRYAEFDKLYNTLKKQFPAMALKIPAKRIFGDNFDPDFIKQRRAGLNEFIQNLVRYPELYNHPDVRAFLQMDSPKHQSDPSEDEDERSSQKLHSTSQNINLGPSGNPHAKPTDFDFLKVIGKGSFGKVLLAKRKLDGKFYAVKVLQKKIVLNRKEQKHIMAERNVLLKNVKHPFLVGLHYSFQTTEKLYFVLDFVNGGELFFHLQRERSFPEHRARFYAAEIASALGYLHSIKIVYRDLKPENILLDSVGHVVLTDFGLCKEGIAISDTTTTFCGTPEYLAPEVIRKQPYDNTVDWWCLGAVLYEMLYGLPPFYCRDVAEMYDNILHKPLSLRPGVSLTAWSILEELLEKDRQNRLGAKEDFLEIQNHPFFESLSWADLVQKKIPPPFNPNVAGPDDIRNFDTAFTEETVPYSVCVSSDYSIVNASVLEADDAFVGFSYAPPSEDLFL

[7] = molecular target: T3, Serine/threonine-protein kinase Sgk3 (Homo sapiens); details: at 1 µM
[8] = molecular target: 5'-AMP-activated protein kinase catalytic subunit alpha-1 (Homo sapiens) (UniProt Q13131); details: at 0.1 µM
[9] = molecular target: 5'-AMP-activated protein kinase catalytic subunit alpha-1 (Homo sapiens) (UniProt Q13131); details: at 1 µM
[10] = molecular target: 5'-AMP-activated protein kinase catalytic subunit alpha-2 (Homo sapiens) (UniProt P54646); details: at 0.1 µM;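 also: mean inhibition measured on the AMPK complex of alpha2, beta1 and gamma1 subunits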
Chain of 5'-AMP-activated protein kinase catalytic subunit alpha-2 (Homo sapiens) (P54646 whole entry, looked up): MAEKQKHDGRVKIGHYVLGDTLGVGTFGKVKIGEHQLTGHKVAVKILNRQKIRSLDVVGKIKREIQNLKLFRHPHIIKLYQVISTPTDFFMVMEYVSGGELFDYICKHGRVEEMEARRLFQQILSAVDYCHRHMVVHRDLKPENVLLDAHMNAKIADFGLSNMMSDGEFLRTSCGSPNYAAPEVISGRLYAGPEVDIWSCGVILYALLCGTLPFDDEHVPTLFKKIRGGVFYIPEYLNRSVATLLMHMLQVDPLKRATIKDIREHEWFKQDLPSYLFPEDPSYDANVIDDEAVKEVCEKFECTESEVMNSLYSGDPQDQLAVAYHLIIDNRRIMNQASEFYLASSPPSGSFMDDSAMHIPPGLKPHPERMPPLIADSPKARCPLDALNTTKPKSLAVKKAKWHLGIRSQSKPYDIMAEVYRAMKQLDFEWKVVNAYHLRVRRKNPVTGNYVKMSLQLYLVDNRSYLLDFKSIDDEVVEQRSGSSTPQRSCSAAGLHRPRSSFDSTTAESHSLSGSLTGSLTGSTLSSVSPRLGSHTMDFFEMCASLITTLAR

Chain of 5'-AMP-activated protein kinase catalytic subunit alpha-1 (Homo sapiens) (Q13131 whole entry, looked up): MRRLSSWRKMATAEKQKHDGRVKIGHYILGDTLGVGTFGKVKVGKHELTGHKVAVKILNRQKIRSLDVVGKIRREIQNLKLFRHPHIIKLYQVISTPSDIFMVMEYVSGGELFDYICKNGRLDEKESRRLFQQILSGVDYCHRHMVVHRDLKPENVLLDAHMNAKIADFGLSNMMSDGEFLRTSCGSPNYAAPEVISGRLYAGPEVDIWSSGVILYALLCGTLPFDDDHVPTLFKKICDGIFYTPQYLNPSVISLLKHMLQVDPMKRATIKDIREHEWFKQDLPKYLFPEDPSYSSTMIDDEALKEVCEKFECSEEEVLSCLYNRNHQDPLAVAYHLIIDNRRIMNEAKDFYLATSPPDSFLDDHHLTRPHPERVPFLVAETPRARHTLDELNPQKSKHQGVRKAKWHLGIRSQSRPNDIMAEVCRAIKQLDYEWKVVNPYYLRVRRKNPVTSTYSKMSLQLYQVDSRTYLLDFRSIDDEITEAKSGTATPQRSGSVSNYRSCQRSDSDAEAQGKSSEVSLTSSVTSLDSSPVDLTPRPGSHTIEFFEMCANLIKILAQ
Chain of Ribosomal protein S6 kinase alpha-6 (Homo sapiens) (Q9UK32 whole entry): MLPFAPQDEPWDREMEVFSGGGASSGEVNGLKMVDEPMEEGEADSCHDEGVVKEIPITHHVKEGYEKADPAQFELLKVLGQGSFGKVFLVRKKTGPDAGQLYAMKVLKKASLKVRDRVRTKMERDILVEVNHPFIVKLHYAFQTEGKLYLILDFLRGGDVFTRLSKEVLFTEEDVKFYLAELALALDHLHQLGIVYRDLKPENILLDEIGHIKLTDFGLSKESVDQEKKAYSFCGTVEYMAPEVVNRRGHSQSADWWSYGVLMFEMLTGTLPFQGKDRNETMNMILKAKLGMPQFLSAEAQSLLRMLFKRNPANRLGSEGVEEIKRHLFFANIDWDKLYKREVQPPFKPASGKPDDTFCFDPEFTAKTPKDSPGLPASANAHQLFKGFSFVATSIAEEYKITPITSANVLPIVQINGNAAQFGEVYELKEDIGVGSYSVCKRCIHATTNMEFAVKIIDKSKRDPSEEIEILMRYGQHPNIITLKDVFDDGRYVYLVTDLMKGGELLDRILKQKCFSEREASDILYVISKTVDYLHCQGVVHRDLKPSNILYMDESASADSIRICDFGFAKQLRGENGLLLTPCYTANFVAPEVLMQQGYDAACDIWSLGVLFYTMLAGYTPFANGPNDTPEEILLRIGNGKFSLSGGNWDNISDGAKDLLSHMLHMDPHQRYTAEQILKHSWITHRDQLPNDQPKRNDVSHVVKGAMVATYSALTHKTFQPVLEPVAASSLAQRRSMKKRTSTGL

Structure (SMILES)	inhibition [1]	inhibition [2]	inhibition [3]	inhibition [4]	inhibition [5]	inhibition [6]	inhibition [7]	inhibition [8]	inhibition [9]	inhibition [10]
Cc1c2ccc(N(C)c3ccnc(Nc4cccc(S(N)(=O)=O)c4)n3)cc2nn1C	4.77%	3.85%	4.14%	2.67%	3.7%	4.44%	8.06%	3.77%	4.2%	3.67%
CCS(=O)(=O)c1ccc(OC)c(Nc2ncc(-c3cccc(C(C)=O)c3)o2)c1	2.13%	0.32%	5.11%	2.27%	3.41%	1.59%	2.93%	2.21%	4.72%	-0.37%
CCS(=O)(=O)c1ccc(OC)c(Nc2ncc(-c3cccc(F)c3)o2)c1	6.33%	2.66%	4%	0.06%	1.18%	3.85%	3.03%	2.82%	5.78%	7.22%
CNC(=O)c1sc(-n2cnc3cc(OC)c(OC)cc32)cc1OCc1ccccc1C(F)(F)F	1.47%	2.16%	1.23%	0.8%	2.63%	3.8%	1.89%	3.22%	4.14%	0.14%
CC1=C(C(=O)Nc2ccc3[nH]ncc3c2)C(c2ccc(F)cc2)N=C(c2ccc(C(F)(F)F)nc2)N1 (stereo not given)	0.46%	1.43%	2.75%	2.27%	4.47%	4.38%	2.31%	1.92%	8.74%	0.84%
N#Cc1cccc(Nc2ncc(-c3ccccc3)o2)c1	-0.13%	2.75%	7.53%	1.9%	-1.67%	2.18%	5.3%	1.1%	1.53%	-0.83%
COc1cc(N2CCN(C(C)C)CC2)ccc1Nc1nc(Nc2cccc3ncccc23)c2cc[nH]c2n1	2.88%	1.18%	-0.91%	-3.32%	-0.85%	0.42%	0.55%	0.27%	0.86%	0.57%
COc1ccccc1-c1cc(/C=C2\C(=O)Nc3ncc(Br)cc32)cc(Br)c1O	2.05%	4.47%	5.53%	3.23%	2.58%	4.46%	0.16%	4.85%	9.85%	5.58%
CN(c1ccc(NC(=O)NCCN2CCOCC2)cc1)c1ccnc(Nc2ccc(CS(C)(=O)=O)cc2)n1	2.33%	2.3%	5%	1.89%	3.1%	4.46%	2.63%	3.65%	4.22%	0.93%
CS(=O)(=O)CCNCc1ccoc1-c1ccc2ncnc(Nc3ccc(OCc4ccccc4)cc3)c2c1	-0.72%	2.02%	1.39%	2.28%	-3.3%	5.61%	1.1%	-0.71%	-0.55%	0.46%
CN1CCC(C(=O)Nc2n[nH]c3nc(-c4ccc(O)cc4)c(Br)cc23)CC1	12.7% and 9.62%	5.12% and 1.94%	10.4% and 4.16%	3.28% and 2.28%	6.79% and 6.21%	1.96% and 6.46%	6.31% and 0.32%	5.11% and 1.11%	18.7% and 10.6%	3.96% and 2.49%
NS(=O)(=O)c1ccc(N/N=C2\C(=O)Nc3cccc(CCc4ccncc4)c32)cc1	7.42%	1.76%	1.65%	3.09%	-0.79%	-1.13%	-0.92%	4.83%	8.26%	3.2%
O=C(O[C@H]1CN[C@H](C#Cc2cc3ncnc(Nc4ccc(OCc5cccc(F)c5)c(Cl)c4)c3s2)C1)N1CCOCC1	1.82%	3.69%	4.68%	6.81%	6.86%	7.16%	6.57%	4.66%	4.92%	4.18%
CS(=O)(=O)Nc1ccc(-c2cc(-c3ccccc3)cc(C(N)=O)c2N)cc1	0.06%	0.87%	2.29%	9.08%	0.51%	0.13%	2.54%	0.7%	1.42%	5.24%
Cc1cc(O)cc(C)c1/C=C/c1cncc(C(N)=O)c1	1.18%	1.6%	2.14%	3.61%	3.1%	1.2%	1.31%	1.98%	1.85%	2.5%
O=C(Nc1n[nH]c2nnc(-c3cccnc3)cc12)C1CC1	0.26%	0.71%	-0.17%	-0.62%	3.04%	-2.68%	-0.26%	-0.35%	0.39%	0.65%
